# Screens: PubChem, National Center for Advancing Translational Sciences (NCATS)
# An excerpt weighted towards active compounds, which were near 9.2% of everything screened.
# FLuc counter: firefly luciferase modulation, counter-screen for miR-21 project | P08659 | purified FLuc, Km substrates, luminescence inhibition | Potency, µM (top dose mostly 57.5 µM), usual class: inhibitors | 360,000 tested, 6.9% active; also: nearly all actives have a fitted effect of over 55% in size
# Target sequence (P08659 whole entry, looked up): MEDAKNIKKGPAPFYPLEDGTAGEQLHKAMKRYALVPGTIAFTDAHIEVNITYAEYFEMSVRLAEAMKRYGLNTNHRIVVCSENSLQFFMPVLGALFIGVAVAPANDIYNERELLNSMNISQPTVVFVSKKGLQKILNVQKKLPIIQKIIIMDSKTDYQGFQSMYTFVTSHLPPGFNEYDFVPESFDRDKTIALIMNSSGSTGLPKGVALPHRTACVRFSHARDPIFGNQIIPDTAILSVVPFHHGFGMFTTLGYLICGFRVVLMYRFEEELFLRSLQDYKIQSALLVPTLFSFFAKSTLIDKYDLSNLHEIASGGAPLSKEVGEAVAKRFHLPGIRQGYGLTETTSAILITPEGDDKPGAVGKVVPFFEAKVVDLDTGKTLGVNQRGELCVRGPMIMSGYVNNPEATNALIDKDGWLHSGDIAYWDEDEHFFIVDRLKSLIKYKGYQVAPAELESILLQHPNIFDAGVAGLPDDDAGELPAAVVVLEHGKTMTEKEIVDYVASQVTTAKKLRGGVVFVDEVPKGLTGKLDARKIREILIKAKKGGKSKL
#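 Purified P. pyralis luciferase, 10 nM final, with Km-level 10 uM D-luciferin and 10 uM ATP in 50 mM Tris acetate pH 7.5, 10 mM Mg acetate, 0.01% Tween-20, 0.05% BSA; 6-point qHTS titration about 60 µM downward; luminescence read.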
# ELG1 genotox: inducers of genotoxicity in HEK293T ELG1-luciferase cells. HEK293T ELG1-luciferase reporter, luminescence, 16 h. Potency, µM (titrated, usually from 46 µM), usual class: activators. 330,000 tested, 1.3% active. AID 504466; also: nearly all actives have a fitted effect of over 60% in size
#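 Reporter readout depends on ELG1 protein level, which increases with genetic stress. After 16 hr compound exposure at 37 °C, luciferase activity was quantified using ONE-Glo.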
# NPC1 prom act: activates the NPC1 promoter | 320,000 tested, 2.4% active | AID 485313 | Huh7 NPC1 promoter luciferase reporter, 24 h | Potency, µM (doses to about 9.22 µM), usual class: activators; also: nearly all actives have a fitted effect of over 60% in size
#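 Stable NPC1-promoter luciferase Huh7 line; cpd (DMSO) 24 h, 37 °C, 5% CO2; Amplite luciferase reagent 10 min RT; luminescence readout. qHTS format.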
# SMN2 splice enh: enhancers of SMN2 splice variant expression; AID 1458; 210,000 tested, 2.8% active; HEK293 SMN2-luciferase splicing reporter, luminescence, 30-36 h; Potency, µM (doses to about 46.1 µM), actives largely listed as activators; also: nearly all actives have a fitted effect of over 55% in size
#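 HEK293 cells carry an SMN2 […]–luciferase reporter in which exon 7 inclusion puts luciferase in frame. Cells were plated 10-12 h before compound addition, then incubated 30-36 h at 37C. ONE-Glo luminescence was read; sodium butyrate at 4.5 mM final served as control.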
# Rab9 prom act: activates the Rab9 promoter. AID 485297. Huh7 Rab9 promoter-luciferase reporter, luminescence, 24 h. 320,000 tested, 2.8% active. Potency, µM (titrated, usually from 9.22 µM), usual class: activators; also: nearly all actives have a fitted effect of over 60% in size
#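 Huh7 cells stably carrying Rab9 promoter–luciferase reporter, plated 1500 cells/well, compound added after 2 h and incubated 24 h at 37 °C; luciferase luminescence then read after 10 min with detection reagent.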
# ELG1 DNA repair: ELG1-dependent DNA repair inhibition; HEK293T ELG1-luciferase reporter, luminescence, 16 h; DNA damage induced by 5-fluorouridine; Potency, µM (titrated, usually from 46.1 µM), actives largely listed as inhibitors; 330,000 tested, 2.3% active; AID 504467; also: nearly all actives have a fitted effect of over 55% in size
#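 Luminescence from the luciferase reporter, measured 30 min after ONE-Glo reagent at room temperature, was the read-out. Beforehand, 2,000 cells per well were exposed for 16 hr at 37 °C to 5-fluorouridine together with compound or vehicle.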
# Hits are given with their value; i = inactive; ? = inconclusive; nt = no result shown; [ ] = remark or other dose. Calls follow the shape of the dose curve; as a rule, active = well fitted curve in the direction sought with a large enough effect; inconclusive = small, poorly fitted or top-dose-only effect, or another doubt; inactive = no such curve, though single readings can be large; an effect the other way counts as inactive or inconclusive.
SMILES,FLuc counter,ELG1 genotox,NPC1 prom act,SMN2 splice enh,Rab9 prom act,ELG1 DNA repair
CC1CCCCN1C(=O)c1cc(-c2ccc(Cl)c(Cl)c2)on1 (stereo not given),12µM,?,4µM,?,2.5µM,?
Cc1cc(C)c(OCC(=O)Nc2ccc(S(=O)(=O)N3CCCC3)cc2)c(C)c1,i,i,i,nt,i,i
CCn1c(=O)cc(SCC(=O)N2CCN(C(=O)c3ccco3)CC2)c2ccccc21,i,?,i,?,i,?
CC1=Nn2c(nc3sc4c(c3c2=O)CCCC4)SC1,21.3µM,?,i,10µM,?,?
CN(C)S(=O)(=O)c1cccc(NC(=S)N/N=C/c2cc(Br)ccc2O)c1,19µM,i,i,nt,i,2.9µM
COc1cccc(Nc2ccc(N3CCCCC3)cc2)c1OC,?,?,3.55µM,nt,2.82µM,?
Cc1ccc2c(c1)nnn2C1CCN(S(=O)(=O)c2ccc(C(=O)N3CC(C)CC(C)C3)cc2)CC1 (stereo not given),i,i,i,nt,i,21µM
Cn1nc(C(F)(F)F)c(C#N)c1N1CCN(c2ccccc2)CC1,i,i,i,i,i,9.2µM
CCC(=O)Nc1ccc2c(c1)nc(CCNC(=O)c1ccco1)n2C,i,i,i,nt,i,i
COC(=O)c1sccc1-c1ccc(C(=O)Nc2cccnc2)o1,8.49µM,i,2.24µM,17.8µM,3.55µM,?
Cc1ccc(-c2cc(C(=O)Nc3nccs3)c3ccccc3n2)c(C)c1,i,i,i,i,i,13µM
CC(=O)c1cccc(NC(=O)CCCOc2ccc(C)cc2)c1,i,i,i,i,i,i
O=C(C1CCN(S(=O)(=O)c2cccc3nsnc23)CC1)N1CCn2c1nc1ccccc12,i,i,i,i,i,6.5µM
Cc1cccn2c(Nc3ccccc3)c(-c3ccc(N4CCOCC4)cc3)nc12,?,nt,nt,i,nt,nt
COc1cc(/C=N/NC(=S)NC2CC3C=CC2C3)cc(OC)c1OC (stereo not given),i,i,i,nt,i,18µM
Cc1cccc(Cn2c(SCc3ccc(C(=O)NCCc4ccccc4)cc3)nc3cccnc32)c1,i,nt,nt,nt,nt,nt
O=C(/C=C/C=C/c1ccc2c(c1)OCO2)N1CCCCC1,8.49µM,11.6µM,2.51µM,14.1µM,2.51µM,?
S=C(Nc1ccc2c(c1)OCO2)Nc1ccc2c(c1)OCO2,?,i,i,i,i,i
CN(CCCC1CCCC1)C(=O)CCc1nnc(-c2ccccc2)o1,12µM,21µM,?,13µM,2.5µM,?
Cc1nn(Cc2ccccc2)c(Cl)c1C(=O)NCCc1ccccc1,9.5µM,?,2.5µM,14µM,2.2µM,?
O=C(O)c1cc(-c2ccc(C(F)(F)F)cc2)nc2n[nH]c(-c3ccccc3)c12,3µM,nt,nt,nt,nt,nt
CCC(=O)N/C(=N/c1nc(C)cc(C)n1)Nc1ccc(C)cc1,i,i,i,nt,i[1.84 µM],?
Cc1ccc(-c2onc3ccc(Br)cc23)cc1,?,i,i,nt,i,i
O=S(=O)(O)c1cccc2c(N=Nc3ccc(O)c4ncccc34)cccc12,15µM,i,i,nt,i,i
CCCCn1c(SCC(=O)NCc2ccc(OC)c(C(=O)O)c2)nc2cc(S(N)(=O)=O)ccc21,i,i,i,nt,i,i
SMILES,FLuc counter,ELG1 genotox,NPC1 prom act,SMN2 splice enh,Rab9 prom act,ELG1 DNA repair
N#C/C(=C\c1ccccc1Cl)C(=O)Nc1ccccn1,19µM,i,i,nt,i,i
O=C(O)c1cn(-c2ccccc2)nc1-c1ccncc1,?,i,i,?,i,i
COc1ccccc1C(=O)Nc1ccc(-c2nnn(CC(=O)NCc3ccco3)n2)cc1,i,i,i,nt,i,i
CC(=O)Nc1ccc(Oc2ccc3nc(C)[nH]c3c2)cc1,i,i,i,i,i,i
O=C(c1cc(-c2cccs2)nc2ccccc12)N1CCN(c2ccccc2O)CC1,21µM,i,i,i,i,?
O=C1C(=O)c2ccc(-c3ccccc3)cc2-c2ccccc21,i,i,i,i,i,9.2µM
Cc1cc(C)n(-c2nc(-c3ccccc3)cs2)n1,9.5µM,18µM,i,i,?,?
Cc1nnc(NCCc2ccccc2)c2ccccc12,7.6µM,9.2µM,1.6µM,nt,1.4µM,?
COc1cc(C(=O)Nc2ccc3ccccc3c2)cc(OC)c1OC,19µM,?,i,nt,i,i
CCN(CC)C(=O)C(=O)c1cn(CCOc2ccccc2)c2ccccc12,i,i,i,i,i,i
Cc1nn(-c2ccccc2)c(Cl)c1/C=N/Nc1ccc(S(=O)(=O)Nc2ccccc2C(=O)O)cc1[N+](=O)[O-],i,i,i,i,i,i
CCC1CCCCN1S(=O)(=O)c1ccc(C(=O)Nc2nnc(-c3cccs3)o2)cc1 (stereo not given),i,i,i,i,i,?
COc1ccc2[nH]c(=O)cc(C(=O)O)c2c1,i,i,i,i,i,i
O=C(O)c1ccccc1OCc1nc2ccccc2s1,3.79µM,?,?,nt,i,?
O=C(O)/C=C/C(=O)Nc1ccc(C(=O)c2ccccc2)cc1,i,i,i,nt,i,?
O=C(N/N=C/c1cccnc1)c1cccc(F)c1,?,i,i,nt,i,?
O=C(Cn1[nH]c(=O)c2ccccc2c1=O)N1CCN(S(=O)(=O)c2ccc(Cl)cc2)CC1,i,i,i,nt,i,i
CC(=O)Nc1ccc2nc(-c3ccc(Br)o3)[nH]c2c1,3.8µM,?,?,?,3.5µM,?
COC(=O)/C(=C1/Oc2ccc(C(C)(C)C)cc2S1)C(F)(F)F,4.8µM,?,?,i,?,?
COc1ccc(N2CC(NC(=O)COc3ccccc3C)CC2=O)cc1OC (stereo not given),i,nt,nt,nt,nt,nt
COc1nccc(-c2ccc(F)cc2)c1C#N,i,i,i,i,i,i
O=C(NCCN1CCCCC1)c1ccc(Cn2c(SCc3ccccc3)nc3cccnc32)cc1,12µM,nt,nt,i,nt,nt
O=C(O)c1c(Sc2ccccc2)c2cc(Cl)ccc2n1Cc1ccc(Cl)cc1,nt,nt,nt,i,nt,nt
CCCCSc1ncc(C(=O)OCC)c(N)n1,3.79µM,?,?,5.01µM,3.16µM,?
Cc1ccc(NC(=O)COC(=O)Cc2ccsc2)c(C)c1,i,i,i,i,i,i
COc1ccc(OC)c(NC(=O)c2cc3ccccc3o2)c1,i,?,i,nt,i,i
c1ccn2cc(-c3ccc4c(c3)OCO4)cc2c1,3.38µM,?,?,12.6µM,3.16µM,?
CC1=NN(c2ccccc2)C(=O)/C1=C/c1c(O)n(-c2ccc(F)c(Cl)c2)[nH]c1=O,2.69µM,i,i,i[1.84 µM],?,?
CC(Oc1ccc(Cl)cc1Cl)c1nc(-c2ccc(NC(=O)c3ccncc3)cc2)no1 (stereo not given),i,i,i,i,i,18µM
CC(=O)Nc1ccc2nc(NC(=O)c3cccs3)sc2c1,2.1µM,?,0.63µM,nt,0.32µM,?
